This is part of a sample that, as a whole, favours compounds with a hit. Of some 83,000 tested, about 20% had one in any assay.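 The test compound was applied at a single concentration to cells in 96-well plates for 48 hours, and percent growth was recorded.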 Unmarked numbers belong to inactive results. Active and inactive are the calls of the source. Rule for the calls: active = growth percent below 10; inactive = the rest.

Test systems include SK-MEL-2 melanoma; EKVX NSCLC; SN12C renal; UO-31 renal; TK-10 renal; ACHN renal; CAKI-1 renal; A498 renal; CCRF-CEM leukemia; MOLT-4 leukemia; SR leukemia; RPMI-8226 leukemia; OVCAR-8 ovarian; OVCAR-5 ovarian; OVCAR-4 ovarian; SK-OV-3 ovarian; IGROV1 ovarian; OVCAR-3 ovarian; HS 578T breast; NCI/ADR-RES ovarian.
What all share (test): NCI-60 one-dose screen, 48 h (100 = growth as untreated, 0 = no growth, -100 = all killed)
Settings in all cases: 10 µM unless noted

For the molecule `COC(=O)c1cc(N=C2NC(=O)/C(=C/C=C/c3ccccc3)S2)ccc1O`, the growth with SK-MEL-2 melanoma was 74.1%; in the test on EKVX NSCLC, 53.7%; with SN12C renal, 38.6%; in the test on UO-31 renal it was 53.8%; in the test on TK-10 renal, 53.2%; in the test on ACHN renal, 46.5%. The growth in the test with CAKI-1 renal was 29%; in the test with A498 renal, 17.6%; in the test on CCRF-CEM leukemia, 20.7%; in the test on MOLT-4 leukemia, 31.7%; with SR leukemia, 27.5%; in the test with RPMI-8226 leukemia, 18.8%. In addition, the growth in the test with OVCAR-8 ovarian is 25.6%; in the test with OVCAR-5 ovarian, 71%; in the test on OVCAR-4 ovarian, 58.9%; in the test on SK-OV-3 ovarian, 33.3%; in the test with IGROV1 ovarian it was 37.6%; in the test with OVCAR-3 ovarian it was 18.7%. Besides, the growth in the test on HS 578T breast is 35.3%; with NCI/ADR-RES ovarian it was 5.59% (active).
`CCSC(SCC)c1ccc(Cl)cc1`: the growth is 116% in the test on SK-MEL-2 melanoma; 106% in the test on EKVX NSCLC; 99.7% with SN12C renal; 92.5% with UO-31 renal; 116% with TK-10 renal; 107% in the test with ACHN renal. In addition, the growth in the test on CAKI-1 renal was 82.9%; with A498 renal, 93.4%; in the test with CCRF-CEM leukemia it was 108%; in the test with MOLT-4 leukemia, 110%; in the test on SR leukemia, 109%; with RPMI-8226 leukemia, 106%. Further, the growth was 107% with OVCAR-8 ovarian; 109% in the test on OVCAR-5 ovarian; 108% with OVCAR-4 ovarian; 101% in the test with SK-OV-3 ovarian; 117% in the test on IGROV1 ovarian; 113% with OVCAR-3 ovarian. Also, the growth in the test with HS 578T breast was 102%; with NCI/ADR-RES ovarian, 97.1%.
Take `O=S(=O)(NCCNc1nccc(-c2c(-c3ccc(F)c(O)c3)nc3occn23)n1)c1ccc(Cl)cc1`: the growth is 42.2% with SK-MEL-2 melanoma; 104% in the test on EKVX NSCLC; 80.7% in the test with SN12C renal; 81.6% in the test with UO-31 renal; 122% with TK-10 renal; 76.5% in the test with ACHN renal. Also, the growth in the test on CAKI-1 renal is 92.7%; with A498 renal, 97.9%; in the test with CCRF-CEM leukemia it was 70.7%; in the test on MOLT-4 leukemia, 84.1%; in the test with SR leukemia, 75.8%; with RPMI-8226 leukemia it was 85.3%. In addition, the growth is 86% in the test with OVCAR-8 ovarian; 127% in the test on OVCAR-5 ovarian; 109% with OVCAR-4 ovarian; 87.1% with SK-OV-3 ovarian; 87.4% in the test with IGROV1 ovarian; 104% in the test on OVCAR-3 ovarian. Besides, the results for the growth in the test with HS 578T breast and in the test on NCI/ADR-RES ovarian were 89% and 102%, respectively.
As for `COc1ccc(/C=N/C2=C(C#N)C(c3ccccc3)c3ccc4ccccc4c3O2)cc1` (stereo not given), the growth is 49.4% with SK-MEL-2 melanoma; 42.9% in the test on EKVX NSCLC; 38% in the test with SN12C renal; 29.6% in the test with UO-31 renal; 59.7% with TK-10 renal; 35.4% with ACHN renal. For the same molecule, the growth with CAKI-1 renal is 28%; in the test on A498 renal it was 19.3%; with CCRF-CEM leukemia, 9.58% (active); in the test with MOLT-4 leukemia it was 19.2%; with SR leukemia it was 23.6%; in the test on RPMI-8226 leukemia, 8.19% (active). The growth in the test on OVCAR-8 ovarian was 14.1%; in the test with OVCAR-5 ovarian it was 26.7%; in the test on OVCAR-4 ovarian, 56.6%; in the test with SK-OV-3 ovarian, 21.6%; in the test on IGROV1 ovarian, 26.2%; with OVCAR-3 ovarian it was 2.08% (active). For the same molecule, the growth in the test with HS 578T breast was 29.8%; in the test with NCI/ADR-RES ovarian, 4.68% (active).
For the molecule `CN1CCc2nc3sc(C(N)=O)c(N)c3c(-c3cccs3)c2C1`, the growth was 27.3% in the test with SK-MEL-2 melanoma; 47.7% in the test with EKVX NSCLC; 29.1% in the test with SN12C renal; 4.13% (active) in the test on UO-31 renal; 43% in the test on TK-10 renal; 8.41% (active) in the test with ACHN renal. The growth in the test with CAKI-1 renal is 38.8%; in the test on A498 renal it was -1.55% (active); in the test with CCRF-CEM leukemia, 19.3%; in the test on MOLT-4 leukemia, 62.1%; with SR leukemia, 22.8%; in the test with RPMI-8226 leukemia it was 75.7%. Also, the growth with OVCAR-8 ovarian is 22.2%; with OVCAR-5 ovarian it was 15.1%; with OVCAR-4 ovarian it was 64.5%; in the test on SK-OV-3 ovarian, 57.4%; in the test with IGROV1 ovarian, 26.2%; with OVCAR-3 ovarian, -32.5% (active). The growth in the test on HS 578T breast was 32.4%; with NCI/ADR-RES ovarian it was 40.6%.
`Nc1n[nH]c2cccc(C#Cc3cccc(NC(=O)c4cc(F)cc(C(F)(F)F)c4)c3)c12`: the growth in the test with SK-MEL-2 melanoma is 63.2%; in the test with EKVX NSCLC it was 92.8%; in the test with SN12C renal, 53.1%; with UO-31 renal, 36.8%; in the test with TK-10 renal, 111%; in the test on ACHN renal, 64.7%. The growth is 104% in the test with CAKI-1 renal; 57.1% in the test on A498 renal; 43% in the test on CCRF-CEM leukemia; 48.1% in the test with MOLT-4 leukemia; 60.5% with SR leukemia; 63.8% in the test with RPMI-8226 leukemia. In addition, the growth in the test on OVCAR-8 ovarian is 94.2%; with OVCAR-5 ovarian it was 70.8%; in the test with OVCAR-4 ovarian it was 90.5%; with SK-OV-3 ovarian, 114%; in the test with IGROV1 ovarian it was 25.5%; with OVCAR-3 ovarian it was 80.7%. The growth is 36.8% in the test with HS 578T breast and 93.1% with NCI/ADR-RES ovarian.
Turning to `O=C(c1nn(-c2ccccc2)c2c1CC(NCc1ccc(F)cc1)CC2)N1CCCCC1` (stereo not given), the growth was 103% with SK-MEL-2 melanoma; 97.6% in the test with EKVX NSCLC; 105% in the test on SN12C renal; 74.2% in the test on UO-31 renal; 92.5% with TK-10 renal; 104% with ACHN renal. In addition, the growth in the test on CAKI-1 renal is 85%; in the test with A498 renal, 120%; in the test on CCRF-CEM leukemia, 108%; with MOLT-4 leukemia it was 73.5%; in the test with SR leukemia, 94.6%; with RPMI-8226 leukemia, 110%. In addition, the growth in the test on OVCAR-8 ovarian is 97%; in the test with OVCAR-5 ovarian it was 103%; in the test with OVCAR-4 ovarian, 99.2%; in the test with SK-OV-3 ovarian it was 103%; in the test on IGROV1 ovarian it was 97.7%; in the test on OVCAR-3 ovarian, 104%. Moreover, the growth was 107% with HS 578T breast and 93.9% in the test with NCI/ADR-RES ovarian.

The values above are taken from PubChem BioAssay (NCI).
